Hits are enriched below; roughly 7.3% of the tested compounds scored in any of these assays.
ELG1 genotoxic: inducers of genotoxicity in HEK293T ELG1-luciferase cells; 330,000 compounds, 1.3% hits; HEK293T ELG1-luciferase reporter, luminescence, 16 h; Potency, µM (series often up to 46 µM), hits mostly activators; note: nearly all actives have a fitted effect of over 60% in size
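Cells (2,000/well) expressing the ELG1-luciferase fusion are dosed by pin tool and kept 16 hr at 37 °C, 5% CO2. Signal comes from ONE-Glo luciferase reagent after 30 min at room temperature.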
Rab9 promoter act: activators of Rab9 promoter; Huh7 Rab9 promoter-luciferase reporter, luminescence, 24 h; 320,000 compounds, 2.8% hits; Potency, µM (titrated, usually from 9.22 µM), usual class: activators; note: nearly all actives have a fitted effect of over 60% in size
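Stable Rab9-luc Huh7, 1500 cells/well, 2 h settle; cmpd in DMSO, 24 h, 37 °C/5% CO2; luciferase reagent 10 min RT; luminescence.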
KinaseGlo FLuc: blocks Kinase-Glo luciferase, a counter-screen artifact | Kinase-Glo luciferase, ATP luminescence, 8 min | Potency, µM (top dose mostly 38.3 µM), most hits filed as inhibitors | 200,000 compounds, 0.28% hits | AID 1379; note: nearly all actives have a fitted effect of over 60% in size
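Compounds were added to a substrate mix at pH 7.2 (50 mM imidazole, 10 uM ATP, within the enzyme's linear range), followed by Kinase-Glo detection reagent; luminescence was measured after 8 minutes at ambient temperature.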
SMN2 splice up: increases expression of the SMN2 splice variant | HEK293 SMN2-luciferase splicing reporter, luminescence, 30-36 h | Potency, µM (series often up to 46.1 µM), most hits filed as activators | 210,000 compounds, 2.8% hits; note: nearly all actives have a fitted effect of over 55% in size
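HEK293 cells carry an SMN2 […]–luciferase reporter in which exon 7 inclusion puts luciferase in frame. Cells were plated 10-12 h before compound addition, then incubated 30-36 h at 37C. ONE-Glo luminescence was read; sodium butyrate at 4.5 mM final served as control.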
FLuc counter: inhibits or activates purified firefly luciferase, miR-21 counter-screen. P08659. AID 588342. Potency, µM (highest dose often 57.5 µM), usual class: inhibitors. 360,000 compounds, 6.9% hits. purified FLuc, Km substrates, luminescence inhibition; note: nearly all actives have a fitted effect of over 55% in size
Target sequence (P08659 whole entry, looked up): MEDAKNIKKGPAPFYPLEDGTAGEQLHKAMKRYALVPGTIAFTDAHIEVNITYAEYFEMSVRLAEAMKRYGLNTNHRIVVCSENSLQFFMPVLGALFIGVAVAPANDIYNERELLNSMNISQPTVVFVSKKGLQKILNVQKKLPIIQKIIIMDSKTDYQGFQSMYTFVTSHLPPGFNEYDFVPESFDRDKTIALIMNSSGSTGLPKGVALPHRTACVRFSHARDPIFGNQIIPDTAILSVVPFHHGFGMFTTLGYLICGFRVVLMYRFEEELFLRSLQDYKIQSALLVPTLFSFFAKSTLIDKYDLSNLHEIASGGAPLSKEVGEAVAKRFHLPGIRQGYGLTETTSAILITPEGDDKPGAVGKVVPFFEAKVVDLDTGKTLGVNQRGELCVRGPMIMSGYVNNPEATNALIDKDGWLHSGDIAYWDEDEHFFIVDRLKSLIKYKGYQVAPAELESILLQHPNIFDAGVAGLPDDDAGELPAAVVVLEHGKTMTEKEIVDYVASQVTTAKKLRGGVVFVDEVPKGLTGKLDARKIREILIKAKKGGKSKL
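Purified P. pyralis luciferase (10nM final) with 10uM D-luciferin and 10uM ATP (Km levels) in 50mM Tris acetate pH 7.5, 10mM Mg acetate, 0.01% Tween-20, 0.05% BSA; qHTS 6-point titration, ~60 µM downward; luminescence read.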
NPC1 prom act: activates the NPC1 promoter; Huh7 NPC1 promoter luciferase reporter, 24 h; Potency, µM (titrated, usually from 9.22 µM), most hits filed as activators; 320,000 compounds, 2.4% hits; note: nearly all actives have a fitted effect of over 60% in size
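Stable NPC1-promoter luciferase Huh7 line; cpd (DMSO) 24 h, 37 °C, 5% CO2; Amplite luciferase reagent 10 min RT; luminescence readout. qHTS format.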
Hits are given with their value; [ ] = dose if it differs, or a comment. Calls come from the whole dose curve; as a rule, active = well fitted curve in the direction sought with a large enough effect; inconclusive = small, poorly fitted or top-dose-only effect, or another doubt; inactive = no such curve, though single readings can be large; an effect the other way counts as inactive or inconclusive.

How did O=C(NC12CC3CC(CC(C3)C1)C2)c1ccc(COc2ccc(Cl)cc2[N+](=O)[O-])o1 do in these assays?
ELG1 genotoxic: inactive; Rab9 promoter act: inactive; KinaseGlo FLuc: inactive; SMN2 splice up: inactive; FLuc counter: inactive; NPC1 prom act: inactive

How did CCCc1cc(C(=O)Nc2ccc(F)c(Cl)c2)no1 do in these assays?
ELG1 genotoxic: inconclusive; Rab9 promoter act: inactive; FLuc counter: 5.36µM; NPC1 prom act: inactive

How did CC(C)Oc1ccc(C(=O)NC2CCS(=O)(=O)C2)cc1 (stereo not drawn) do in these assays?
ELG1 genotoxic: inactive; Rab9 promoter act: inactive; KinaseGlo FLuc: inactive; SMN2 splice up: inactive; FLuc counter: inactive; NPC1 prom act: inactive

How did Cc1cc(C)c(C)c(S(=O)(=O)Nc2ccc(C(N)=O)cc2)c1C do in these assays?
ELG1 genotoxic: inactive; Rab9 promoter act: inactive; KinaseGlo FLuc: inactive; SMN2 splice up: inactive; FLuc counter: inactive; NPC1 prom act: inactive

Results for O=C(Cn1cnc2ccccc2c1=O)Nc1ccc2c(c1)OCO2 ?
ELG1 genotoxic: inconclusive; Rab9 promoter act: inconclusive; KinaseGlo FLuc: inactive; SMN2 splice up: inconclusive; FLuc counter: 19µM; NPC1 prom act: inactive

What do the screens show for `Cc1ccccc1-n1nc(C(=O)O)c(C)c(C#N)c1=O`?
ELG1 genotoxic: inactive; Rab9 promoter act: inactive; KinaseGlo FLuc: inactive; SMN2 splice up: inactive; FLuc counter: inactive; NPC1 prom act: inactive

How did Cc1ccnc(NC(=O)c2cccc(NC(=O)CC3SC(N4CCCCC4)=NC3=O)c2)c1 (stereo not drawn) do in these assays?
ELG1 genotoxic: inactive; Rab9 promoter act: inactive; FLuc counter: 12µM; NPC1 prom act: inactive

What do the screens show for `Nc1ncnc2c1ncn2[C@@H]1O[C@H](COP(=O)(O)O)[C@@H](O)[C@H]1O`?
ELG1 genotoxic: inactive; Rab9 promoter act: inactive; SMN2 splice up: inactive; FLuc counter: inactive; NPC1 prom act: inactive

What do the screens show for `C=CCn1cccc(C(=O)Nc2ccc(N(C)C)cc2)c1=O`?
ELG1 genotoxic: inconclusive; Rab9 promoter act: 4µM; FLuc counter: 8.5µM; NPC1 prom act: 3.5µM

Results for COC(=O)c1cc(S(=O)(=O)NCc2cccs2)c[nH]1 ?
ELG1 genotoxic: inactive[9.26 µM]; Rab9 promoter act: inactive; FLuc counter: inactive; NPC1 prom act: inactive

What do the screens show for `O=[N+]([O-])c1cccnc1NCCc1c[nH]c2ccccc12`?
ELG1 genotoxic: 13µM; Rab9 promoter act: 2.5µM; FLuc counter: inconclusive; NPC1 prom act: 3.5µM

How did COc1cc(C(=O)Oc2ccccc2/C=N/NC(=O)c2ccc(C)cc2)cc(OC)c1OC do in these assays?
ELG1 genotoxic: inactive; Rab9 promoter act: inconclusive; KinaseGlo FLuc: inactive; SMN2 splice up: inactive; FLuc counter: 6µM; NPC1 prom act: inconclusive

Results for CCOC(=O)C1CCCN(C(=O)/C=C/c2ccc(Cl)cc2)C1 (stereo not drawn) ?
ELG1 genotoxic: inactive; Rab9 promoter act: inactive; KinaseGlo FLuc: inactive; SMN2 splice up: inactive; FLuc counter: inactive; NPC1 prom act: inactive

Results for CCCCC/C=C\C=C\[C@@H](O)CCCCCCCC(=O)O ?
KinaseGlo FLuc: inactive; SMN2 splice up: inactive

What do the screens show for `CC(=O)c1cccc(NC(=S)NC(=O)c2ccccc2Cl)c1`?
ELG1 genotoxic: inactive; Rab9 promoter act: inactive; KinaseGlo FLuc: inactive; SMN2 splice up: inactive; FLuc counter: inconclusive; NPC1 prom act: inactive

How did Cc1ccccc1NC(=O)Cn1cnc2c(oc3nc4c(cc32)CCCC4)c1=O do in these assays?
ELG1 genotoxic: inactive; Rab9 promoter act: inactive; FLuc counter: inactive; NPC1 prom act: inactive

What do the screens show for `CN(CC(=O)Nc1ccccc1Cl)C(=O)COC(=O)Cc1c(F)cccc1Cl`?
ELG1 genotoxic: inactive; Rab9 promoter act: inactive; FLuc counter: inactive; NPC1 prom act: inactive

What do the screens show for `CN(C(=O)COC(=O)c1ccc(Cl)s1)C1(C#N)CCCCC1`?
ELG1 genotoxic: inactive; Rab9 promoter act: inactive; FLuc counter: 19µM; NPC1 prom act: inactive

How did CCOC(=O)c1cnc2c(-c3cccc(Br)c3)cnn2c1C do in these assays?
ELG1 genotoxic: inconclusive; Rab9 promoter act: 3.5µM; FLuc counter: 2.4µM; NPC1 prom act: 3.2µM

How did COc1cccc(NC(=O)COc2ccc3c(c2)CCC3)c1 do in these assays?
ELG1 genotoxic: inactive; Rab9 promoter act: inactive; KinaseGlo FLuc: inactive; SMN2 splice up: inactive; FLuc counter: 15.1µM; NPC1 prom act: inactive

Results for Cc1ccc(CSc2nc3c(c(N(C)C)n2)CCCC3)cc1 ?
ELG1 genotoxic: inconclusive; Rab9 promoter act: inactive; KinaseGlo FLuc: inactive; SMN2 splice up: inactive; FLuc counter: inactive; NPC1 prom act: inactive

Results for COC(=O)c1ccc2[nH]c3c(c2c1)CC(C)CC3 (stereo not drawn) ?
ELG1 genotoxic: inconclusive; Rab9 promoter act: inactive; FLuc counter: 12µM; NPC1 prom act: inactive

What do the screens show for `Cc1cc(/C=N/NC(=O)c2cc3ccccc3o2)c(C)n1C`?
ELG1 genotoxic: inactive; Rab9 promoter act: inactive; FLuc counter: 21µM; NPC1 prom act: inactive

What do the screens show for `CN(C)CCCN(C(=O)c1cccs1)c1nc(-c2ccccc2)cs1`?
ELG1 genotoxic: inconclusive; Rab9 promoter act: inactive; KinaseGlo FLuc: inactive; SMN2 splice up: 7.9µM; FLuc counter: inactive; NPC1 prom act: inactive

Results for Cc1cccc(NC(=O)c2ccc(COc3ccc4ccccc4c3)o2)n1 ?
ELG1 genotoxic: inactive; Rab9 promoter act: inactive; KinaseGlo FLuc: inactive; FLuc counter: inconclusive; NPC1 prom act: inactive

How did COC(=O)c1cc(S(=O)(=O)N2CCN(c3ccc(F)cc3)CC2)cn1C do in these assays?
ELG1 genotoxic: inactive; Rab9 promoter act: inactive; FLuc counter: inactive; NPC1 prom act: inactive

Results for COc1ccc(C2C=C(c3ccccc3)Nc3nnnn32)cc1 (stereo not drawn) ?
ELG1 genotoxic: inactive; Rab9 promoter act: inconclusive; KinaseGlo FLuc: inactive; SMN2 splice up: inactive; FLuc counter: inactive; NPC1 prom act: 4µM

How did CCOC(=O)c1c(-c2ccccc2)csc1NC(=O)c1nc(SCC)ncc1Cl do in these assays?
SMN2 splice up: inactive; FLuc counter: inactive

How did COc1ccc(-c2cc3ncc(-c4ccccc4)c(N)n3n2)cc1 do in these assays?
ELG1 genotoxic: inconclusive; Rab9 promoter act: 1.78µM; KinaseGlo FLuc: 11.2µM; SMN2 splice up: 11.2µM; FLuc counter: 0.953µM; NPC1 prom act: 1.41µM

Results for CN(C)C(=S)c1ccc(N(C)C)cc1 ?
ELG1 genotoxic: inactive; Rab9 promoter act: inactive; KinaseGlo FLuc: inactive; SMN2 splice up: inactive; FLuc counter: inactive; NPC1 prom act: inactive

Results for O=C(N/N=C/c1cccc(Oc2ccccc2)c1)c1cccc(Br)c1 ?
ELG1 genotoxic: inactive; Rab9 promoter act: inactive; KinaseGlo FLuc: inactive; SMN2 splice up: inactive; FLuc counter: inconclusive; NPC1 prom act: inactive

Source: PubChem BioAssay (National Center for Advancing Translational Sciences (NCATS))
